Consider 19 compounds from PubChem BioAssay (EPA / NIEHS).

As a reminder, the AC50 is the midpoint of the concentration-response curve, whichever way the signal moves.

Structures are written as SMILES. Values joined by “and” are separate entries in the source; they are usually repeats but may differ in a detail not shown here. Equal values may be shown once. Inconclusive results are not listed. Active and inactive are the calls of the source. How the source made its calls: active means hit-call score of the fitted dose curve at least 0.9, where 1 is the maximum; inconclusive means response in the unintended direction; inactive means score below 0.9.

Sequence of human Peroxisome Proliferator-activated Receptor alpha (PPARa), PPARA (gene 5465) (Q07869 whole entry, looked up): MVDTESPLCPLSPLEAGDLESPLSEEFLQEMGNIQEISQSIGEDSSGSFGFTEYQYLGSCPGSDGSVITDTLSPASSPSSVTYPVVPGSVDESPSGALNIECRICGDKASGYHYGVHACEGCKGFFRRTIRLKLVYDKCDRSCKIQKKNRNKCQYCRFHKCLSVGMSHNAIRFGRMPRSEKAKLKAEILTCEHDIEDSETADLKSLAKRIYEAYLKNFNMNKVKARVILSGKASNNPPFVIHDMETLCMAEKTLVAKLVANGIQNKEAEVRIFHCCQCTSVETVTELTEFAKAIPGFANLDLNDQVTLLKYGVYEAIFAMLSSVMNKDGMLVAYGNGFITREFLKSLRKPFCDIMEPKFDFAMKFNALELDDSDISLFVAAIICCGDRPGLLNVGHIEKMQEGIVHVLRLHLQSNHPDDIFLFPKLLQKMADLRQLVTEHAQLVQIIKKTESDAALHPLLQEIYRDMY
Sequence of Androgen Receptor/SRC-1 Co-activator, AR (gene 367) (P10275 whole entry, looked up, the tested form may be a part): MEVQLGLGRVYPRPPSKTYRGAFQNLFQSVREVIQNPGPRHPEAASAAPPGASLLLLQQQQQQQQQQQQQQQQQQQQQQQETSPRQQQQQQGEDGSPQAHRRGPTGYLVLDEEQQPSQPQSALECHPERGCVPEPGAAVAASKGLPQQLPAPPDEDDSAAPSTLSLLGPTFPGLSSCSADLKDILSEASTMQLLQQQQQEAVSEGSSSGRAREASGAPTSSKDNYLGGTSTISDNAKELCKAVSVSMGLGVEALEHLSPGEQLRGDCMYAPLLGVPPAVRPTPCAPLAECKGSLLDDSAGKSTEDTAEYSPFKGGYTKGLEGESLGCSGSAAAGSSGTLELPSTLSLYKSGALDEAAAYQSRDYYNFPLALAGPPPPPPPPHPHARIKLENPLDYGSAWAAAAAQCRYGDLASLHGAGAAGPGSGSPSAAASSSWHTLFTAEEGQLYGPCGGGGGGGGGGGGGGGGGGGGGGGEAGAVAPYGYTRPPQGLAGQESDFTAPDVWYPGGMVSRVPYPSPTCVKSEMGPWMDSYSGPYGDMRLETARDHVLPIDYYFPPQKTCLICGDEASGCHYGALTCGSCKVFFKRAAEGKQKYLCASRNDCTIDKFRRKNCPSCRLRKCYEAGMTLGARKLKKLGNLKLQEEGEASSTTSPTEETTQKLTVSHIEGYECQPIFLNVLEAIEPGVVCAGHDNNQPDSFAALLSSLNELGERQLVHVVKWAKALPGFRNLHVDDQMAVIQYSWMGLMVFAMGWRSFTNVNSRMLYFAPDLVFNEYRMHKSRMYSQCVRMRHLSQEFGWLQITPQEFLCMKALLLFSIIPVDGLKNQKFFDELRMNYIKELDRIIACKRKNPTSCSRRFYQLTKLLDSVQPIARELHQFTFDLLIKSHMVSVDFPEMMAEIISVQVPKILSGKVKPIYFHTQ
Sequence of Estrogen receptor beta (Homo sapiens) (Q92731 whole entry, looked up, the tested form may be a part): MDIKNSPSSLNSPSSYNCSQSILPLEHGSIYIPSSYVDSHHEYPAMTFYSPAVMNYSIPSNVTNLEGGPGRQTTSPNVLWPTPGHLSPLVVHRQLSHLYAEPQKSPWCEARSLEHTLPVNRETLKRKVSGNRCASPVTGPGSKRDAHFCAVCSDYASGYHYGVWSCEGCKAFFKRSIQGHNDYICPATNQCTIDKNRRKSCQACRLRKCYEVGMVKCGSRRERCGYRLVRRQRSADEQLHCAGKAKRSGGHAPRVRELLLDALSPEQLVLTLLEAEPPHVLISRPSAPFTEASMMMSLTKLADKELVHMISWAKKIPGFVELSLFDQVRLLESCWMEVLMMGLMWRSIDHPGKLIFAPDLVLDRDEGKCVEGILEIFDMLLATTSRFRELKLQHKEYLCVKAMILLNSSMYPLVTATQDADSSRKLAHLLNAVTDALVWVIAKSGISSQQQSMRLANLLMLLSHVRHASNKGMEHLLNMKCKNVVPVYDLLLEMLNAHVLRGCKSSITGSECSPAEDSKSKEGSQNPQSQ
Sequence of PGR (gene 5241) (P06401 whole entry, looked up): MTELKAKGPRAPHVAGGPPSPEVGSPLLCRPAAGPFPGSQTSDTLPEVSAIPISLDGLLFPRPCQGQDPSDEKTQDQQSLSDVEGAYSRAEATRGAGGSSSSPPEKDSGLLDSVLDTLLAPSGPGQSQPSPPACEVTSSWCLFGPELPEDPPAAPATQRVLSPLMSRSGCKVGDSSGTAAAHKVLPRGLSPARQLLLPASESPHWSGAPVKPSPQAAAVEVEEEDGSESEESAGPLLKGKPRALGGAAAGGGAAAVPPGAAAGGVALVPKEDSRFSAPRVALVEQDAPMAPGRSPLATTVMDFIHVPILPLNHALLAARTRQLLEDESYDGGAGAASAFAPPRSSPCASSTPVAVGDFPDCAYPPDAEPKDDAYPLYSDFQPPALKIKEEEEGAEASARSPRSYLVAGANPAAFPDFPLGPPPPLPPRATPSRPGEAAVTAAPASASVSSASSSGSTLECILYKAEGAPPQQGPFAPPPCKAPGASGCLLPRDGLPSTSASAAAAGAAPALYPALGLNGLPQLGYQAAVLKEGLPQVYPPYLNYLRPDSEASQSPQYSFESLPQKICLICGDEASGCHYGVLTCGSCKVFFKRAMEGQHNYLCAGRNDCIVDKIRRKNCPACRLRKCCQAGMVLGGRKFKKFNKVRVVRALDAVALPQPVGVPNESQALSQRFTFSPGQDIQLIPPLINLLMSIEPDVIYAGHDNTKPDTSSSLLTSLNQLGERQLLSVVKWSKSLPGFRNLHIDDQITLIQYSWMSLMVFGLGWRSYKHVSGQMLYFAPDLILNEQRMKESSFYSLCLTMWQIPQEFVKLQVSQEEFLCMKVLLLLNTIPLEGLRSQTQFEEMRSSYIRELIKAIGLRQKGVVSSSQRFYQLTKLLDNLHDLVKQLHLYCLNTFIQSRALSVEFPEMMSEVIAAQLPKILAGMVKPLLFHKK

In the first test the target is T1, Estrogen receptor (Homo sapiens) + Estrogen receptor beta (Homo sapiens) (UniProt P03372+Q92731). Kind of test: OT_ER_ERaERb_0480: Odyssey Thera (OT) 8-hour HEK293T Protein-Complementation Assay for Estrogen Receptor-alpha/-beta Heterodimer (AID 2283352). The procedure, abridged: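 HEK293T protein-fragment complementation assay of ER-alpha/ER-beta LBD heterodimerisation, read 8 h after dosing. Mean nuclear/cytoplasmic fluorescence intensity measured by laser scanning cytometry; gain of signal fitted relative to DMSO.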
T1 sequence (P03372 whole entry, looked up, the tested form may be a part): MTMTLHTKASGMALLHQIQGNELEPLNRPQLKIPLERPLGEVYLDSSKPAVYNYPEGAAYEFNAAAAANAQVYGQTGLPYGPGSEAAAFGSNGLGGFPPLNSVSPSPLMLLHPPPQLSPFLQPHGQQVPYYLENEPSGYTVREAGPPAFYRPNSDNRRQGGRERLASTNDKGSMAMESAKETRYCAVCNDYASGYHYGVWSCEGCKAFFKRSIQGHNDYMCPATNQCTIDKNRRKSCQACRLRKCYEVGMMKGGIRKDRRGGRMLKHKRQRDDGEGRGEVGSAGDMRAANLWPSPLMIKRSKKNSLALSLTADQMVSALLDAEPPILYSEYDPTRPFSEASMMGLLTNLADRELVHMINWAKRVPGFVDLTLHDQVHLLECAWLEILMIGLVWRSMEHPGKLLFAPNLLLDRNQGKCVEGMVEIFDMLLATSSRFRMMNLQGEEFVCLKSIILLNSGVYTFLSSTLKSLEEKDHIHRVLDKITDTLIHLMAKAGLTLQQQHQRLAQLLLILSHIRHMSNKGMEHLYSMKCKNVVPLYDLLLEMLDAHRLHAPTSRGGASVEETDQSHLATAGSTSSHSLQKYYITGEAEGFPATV
T1 sequence (Q92731 whole entry, looked up, the tested form may be a part): as the sequence (Q92731 whole entry, looked up, the tested form may be a part) above
For `Cc1ccc(C(C)(C)C)c(O)c1`, the result was inactive.
The same measure, in the same setting: with `Nc1nc(=S)c2[nH]cnc2[nH]1` the entry was “inactive”; with `O=C1CCCCC1`, “inactive”.
As for `CSc1ccc(Oc2ccc(S(N)(=O)=O)cc2CN(C)C)cc1C`, the result was inactive.
Same read-out and setting: the value for `CCC(C)N(C)C(=O)c1cc2ccccc2c(-c2ccccc2Cl)n1` (stereo not drawn) was “inactive”.
The same measure, in the same setting: with `O=[Si]=O` the entry was “inactive”.
Regarding `CC(C)OC(=O)C(C)(C)Oc1ccc(C(=O)c2ccc(Cl)cc2)cc1`, the outcome was inactive.
On the same count and under the same terms, the value for `COc1ccc(OC(F)(F)F)cc1CN[C@H]1CCCN[C@H]1c1ccccc1` was “inactive”.
As to `CCCCCCCCCC[N+](C)(C)[O-]`, the result was inactive.

A further test addresses Androgen Receptor/SRC-1 Co-activator, AR (gene 367) (UniProt P10275). Kind of test: OT_AR_ARSRC1_0960: Odyssey Thera (OT) 16-hour HEK293T Protein-Complementation Assay for Androgen Receptor/SRC-1 Co-activator (AID 2283353).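 Further: actives raise the signal above DMSO so potency reflects increased AR and SRC-1 complex.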 An outline of the steps: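 Stable HEK293T line carries AR and SRC-1 each linked to a Venus fragment; chemicals are applied for 16 h, cells imaged at two wavelengths, and the 488 nm nucleus/cytoplasm ratio is taken as the signal, rising relative to DMSO.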
On to `Nc1nc(=S)c2[nH]cnc2[nH]1`, for which the call was inactive.
Consider `O=C1CCCCC1`, for which the outcome was inactive.
Take `CSc1ccc(Oc2ccc(S(N)(=O)=O)cc2CN(C)C)cc1C`: the concentration at half-maximal activity (AC50) was 80.7 µM (active).
`Cc1c(C)c2c(c(C)c1O)CCC(C)(COc1ccc(CC3SC(=O)NC3=O)cc1)O2` (stereo not drawn): the AC50 is 27.4 µM (active).
On the same count and under the same terms, the value for `CCC(C)N(C)C(=O)c1cc2ccccc2c(-c2ccccc2Cl)n1` (stereo not drawn) was 26 µM (active); that for `O=Cc1ccccc1C=O` was 75.3 µM (active); that for `CC(C)OC(=O)C(C)(C)Oc1ccc(C(=O)c2ccc(Cl)cc2)cc1` was 34.4 µM (active).
On to `Cc1ccc(-c2cc(C(F)(F)F)nn2-c2ccc(S(N)(=O)=O)cc2)cc1`, for which the AC50 is 33.7 µM (active).
`CCCCCCCCCC[N+](C)(C)[O-]`: the compound was called inactive.

The next test has the same target. Nature of the test: OT_AR_ARSRC1_0480: Odyssey Thera (OT) 8-hour HEK293T Protein-Complementation Assay for Androgen Receptor/SRC-1 Co-activator (AID 2283354).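 Further: hits raise the complementation signal above DMSO so AC50 marks enhancers.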 An outline of the steps:
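Split-Venus PCA, stable HEK293T, AR/SRC-1 fusions; 8 h exposure. Readout: 488nm N/C fluorescence ratio, ≥400 cells/image; fitted upward vs DMSO baseline.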
In the case of `Nc1nc(=S)c2[nH]cnc2[nH]1`, the outcome was inactive.
Consider `O=C1CCCCC1`, for which the result was inactive.
Regarding `CSc1ccc(Oc2ccc(S(N)(=O)=O)cc2CN(C)C)cc1C`, the AC50 is 77 µM (active).
On to `Cc1c(C)c2c(c(C)c1O)CCC(C)(COc1ccc(CC3SC(=O)NC3=O)cc1)O2` (stereo not drawn), for which the outcome was inactive.
The same measure, in the same setting: the value for `CCC(C)N(C)C(=O)c1cc2ccccc2c(-c2ccccc2Cl)n1` (stereo not drawn) was “inactive”.
For the compound `O=Cc1ccccc1C=O`, the AC50 was 66.1 µM (active).
On to `CC(C)OC(=O)C(C)(C)Oc1ccc(C(=O)c2ccc(Cl)cc2)cc1`, for which the compound was classed as inactive.
For the compound `Cc1ccc(-c2cc(C(F)(F)F)nn2-c2ccc(S(N)(=O)=O)cc2)cc1`, the AC50 was 72.6 µM (active).
In the case of `CCCCCCCCCC[N+](C)(C)[O-]`, the call was inactive.

The next test has as its target T1, Estrogen receptor (Homo sapiens) + Estrogen receptor beta (Homo sapiens). Kind of test: OT_ER_ERaERb_1440: Odyssey Thera (OT) 24-hour HEK293T Protein-Complementation Assay for Estrogen Receptor-alpha/-beta Homodimer (AID 2283356).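 Further: heteromer of ER alpha and ER beta binding domains; hits raise reporter fluorescence and both agonists and antagonists give an increase.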 An outline of the steps: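 HEK293T stably expressing a PCA of ER alpha LBD (aa 310-547) and ER beta LBD (aa 263-489). After 24 h compound exposure, mean fluorescence intensity in nucleus (agonists) or nucleus and cytoplasm (antagonists) measured by laser scanning cytometry versus vehicle.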
In the case of `Cc1ccc(C(C)(C)C)c(O)c1`, the concentration at half-maximal activity (AC50) was 33.9 µM (active).
For the compound `CCCCc1nc2cccnc2n1Cc1ccc(-c2ccccc2-c2nnn[nH]2)cc1`, the outcome was inactive.
Still for that read-out and setting: with `Nc1nc(=S)c2[nH]cnc2[nH]1` the entry was “inactive”; with `O=C1CCCCC1`, “inactive”.
Consider `O=C(N[C@@H](c1ccccc1)[C@@H]1CCCCN1)c1cccc(C(F)(F)F)c1Cl`, for which the outcome was inactive.
Still for that read-out and setting: with `CSc1ccc(Oc2ccc(S(N)(=O)=O)cc2CN(C)C)cc1C` the entry was “inactive”; with `Cc1c(C)c2c(c(C)c1O)CCC(C)(COc1ccc(CC3SC(=O)NC3=O)cc1)O2` (stereo not drawn), “inactive”.
Still for that read-out and setting: with `CCC(C)N(C)C(=O)c1cc2ccccc2c(-c2ccccc2Cl)n1` (stereo not drawn) the entry was “inactive”; with `O=Cc1ccccc1C=O`, “inactive”; with `O=[Si]=O`, “inactive”.
Same read-out and setting: the value for `CC(C)OC(=O)C(C)(C)Oc1ccc(C(=O)c2ccc(Cl)cc2)cc1` was “inactive”; that for `COc1ccc(OC(F)(F)F)cc1CN[C@H]1CCCN[C@H]1c1ccccc1` was “inactive”.
For `CCCCCCCCCC[N+](C)(C)[O-]`, the result was inactive.

A further test concerns the target Estrogen receptor beta (Homo sapiens) (UniProt Q92731). Nature of the test: OT_ER_ERbERb_0480: Odyssey Thera (OT) 8-hour HEK293T Protein-Complementation Assay for Estrogen Receptor-beta/-beta Homodimer (AID 2283357).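 Further: active means signal gain over DMSO baseline.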 The procedure, abridged:
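Homodimerization of ER-beta LBD measured by protein-fragment complementation in HEK293T; 8 h dosing; fixed, Draq5 counterstain; fluorescence intensity gain over DMSO baseline, positive fitting direction; laser scanning cytometry.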
In the case of `Cc1ccc(C(C)(C)C)c(O)c1`, the AC50 was 13.2 µM (active).
In the case of `CCCCc1nc2cccnc2n1Cc1ccc(-c2ccccc2-c2nnn[nH]2)cc1`, the call was inactive.
With `CC(=O)[C@@]1(O)CC[C@H]2[C@@H]3CCC4=CC(=O)CC[C@]4(C)[C@H]3CC[C@@]21C`, the compound was called inactive.
Same read-out and setting: with `CCCCC(CC)COC(=O)CCCCCCCC(=O)OCC(CC)CCCC` (stereo not drawn) the entry was “inactive”.
Same read-out and setting: with `Nc1nc(=S)c2[nH]cnc2[nH]1` the entry was “inactive”; with `O=C1CCCCC1`, “inactive”; with `O=C(N[C@@H](c1ccccc1)[C@@H]1CCCCN1)c1cccc(C(F)(F)F)c1Cl`, “inactive”.
The same measure, in the same setting: the value for `S=c1[nH]c2ccccc2s1` was “inactive”; that for `Cc1c(C)c2c(c(C)c1O)CCC(C)(COc1ccc(CC3SC(=O)NC3=O)cc1)O2` (stereo not drawn) was “inactive”.
For `Cc1cc(Cc2ccc(N)c(C)c2)ccc1N`, the AC50 is 67.6 µM (active).
Turning to `CCC(C)N(C)C(=O)c1cc2ccccc2c(-c2ccccc2Cl)n1` (stereo not drawn), the compound was called inactive.
Consider `O=Cc1ccccc1C=O`, for which the compound was classed as inactive.
The same measure, in the same setting: with `O=[Si]=O` the entry was “inactive”.
In the case of `CCN(CC)CCOc1ccc(C(=C(Cl)c2ccccc2)c2ccccc2)cc1`, the AC50 is 21.5 nM (active) and 118 nM (active) and 9.83 nM (active).
For `CC(C)OC(=O)C(C)(C)Oc1ccc(C(=O)c2ccc(Cl)cc2)cc1`, the outcome was inactive.
Same read-out and setting: with `CCCCCCCCCC[N+](C)(C)[O-]` the entry was “inactive”.

In another test the target is human Peroxisome Proliferator-activated Receptor alpha (PPARa), PPARA (gene 5465) (UniProt Q07869). Nature of the test: NVS_NR_hPPARa: NovaScreen (NVS) Nuclear Receptor Binding Assay for human Peroxisome Proliferator-activated Receptor alpha (PPARa) (AID 2283359).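 Further: activity means loss of TR-FRET signal versus DMSO baseline.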 The procedure, abridged:
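TR-FRET signal measured at 1 h post-dosing; loss-of-signal versus DMSO negative control taken as activity. Extracted gene-protein, cell-free format. Initial single-point duplicates at 25 uM, then concentration-response retests.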
Consider `O=C(N[C@@H](c1ccccc1)[C@@H]1CCCCN1)c1cccc(C(F)(F)F)c1Cl`, for which the call was inactive.
For the compound `CSc1ccc(Oc2ccc(S(N)(=O)=O)cc2CN(C)C)cc1C`, the outcome was inactive.
In the case of `CCC(C)N(C)C(=O)c1cc2ccccc2c(-c2ccccc2Cl)n1` (stereo not drawn), the compound was called inactive.
As for `COc1ccc(OC(F)(F)F)cc1CN[C@H]1CCCN[C@H]1c1ccccc1`, the compound was called inactive.

The next test concerns the target PGR (gene 5241) (UniProt P06401). Nature of the test: NVS_NR_hPR: NovaScreen (NVS) Nuclear Receptor Binding Assay for human Progestron Receptor (PR) (AID 2283360).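 Further: active means loss of bound radioligand signal versus DMSO baseline.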 An outline of the steps: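 T47D-derived receptor preparation, cell-free, with tritiated or iodinated radioligand displacement measured by scintillation 18 h post-dosing. Single 25 uM duplicate screen, then concentration series; signal loss relative to DMSO.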
Consider `CC(=O)[C@@]1(O)CC[C@H]2[C@@H]3CCC4=CC(=O)CC[C@]4(C)[C@H]3CC[C@@]21C`, for which the concentration at half-maximal activity (AC50) is 0.645 µM (active).
With `CSc1ccc(Oc2ccc(S(N)(=O)=O)cc2CN(C)C)cc1C`, the outcome was inactive.
Turning to `O=Cc1ccccc1C=O`, the outcome was inactive.
